According to PubChem BioAssay AID504340 (NMMLSC, 2011):
Where “and” joins values, the source holds several entries; their conditions need not be identical. Equal entries are not always repeated. Calls of active or inactive are those of the source.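 The calls were made as follows: active = GFP response above 150% of the DMSO control; inconclusive = Under 70 cell events counted for a yeast strain; inactive = the rest.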

Experiment: yeast TOR pathway CIT2-GFP reporter retest – flow cytometry, third cherry pick, single plex, confirmation (AID 504340);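 also: median GFP fluorescence over all cells with no mother versus daughter split; sample signal as a ratio to the plate DMSO mean so 100% equals DMSO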
Conditions: S. cerevisiae CIT2-GFP strain, 3 h, at 10 µM, active compounds read high

| SMILES | GFP response vs DMSO |
| --- | --- |
| COc1ccccc1-c1cc(C(F)(F)F)nc(S(=O)(=O)CCCC(=O)NC(C)C)n1 | 104% (inactive) and 94.5% (inactive) |
| OCc1ccc(O)c2ncccc12 | 91.2% (inactive) |
| COc1ccc(Nc2nc(NN)nc(C)c2[N+](=O)[O-])cc1 | 94.5% (inactive) |
| Oc1c(Br)cc(Br)c2cccnc12 | 189% (active) |
| Cc1ccc2nc(-c3ccc(NC(=O)c4cccnc4)cc3)oc2c1 | 104% (inactive) |
| Nc1c(O)ccc2c1C(=O)c1ccccc1C2=O | 99.3% (inactive) |
| C/C(=C\C(=O)c1ccccc1)Nc1cccc(O)c1 | 99.3% (inactive) |
| Oc1c(I)cc(Cl)c2cccnc12 | 182% (active) |
| Nc1ccc(O)c2c1C(=O)c1ccccc1C2=O | 107% (inactive) |
| O=C(O)CCCCCNc1ncnc2ccc(Br)cc12 | 106% (inactive) |
| FC(F)Oc1cccc2cccnc12 | 97.7% (inactive) |
| COc1cccc2c(O)cc(=O)n(C)c12 | 103% (inactive) |
| CC(=O)Nc1ccc(-c2nc3ccccc3o2)cc1 | 99.3% (inactive) |
| COc1ccccc1-c1cc(C(F)(F)F)nc(S(C)(=O)=O)n1 | 106% (inactive) |
| O=C(O)c1ccc(C=NNC(=O)c2cccc3ccccc23)cc1 | 106% (inactive) |
| CC1=CN2C(=N)/C(=C/c3ccc(C)o3)C(=O)N=C2S1 | 112% (inactive) |
| CSc1nc(S(C)(=O)=O)nc2[nH]c(=O)[nH]c12 | 106% (inactive) |
| Cc1ccc(C(=O)Nc2nc(-c3ccccn3)cs2)o1 | 99.3% (inactive) |
| CCCC(=O)Nn1cnc2c(c1=O)C1(CCCCC1)Cc1ccccc1-2 | 94.5% (inactive) |
| Cn1c(=O)c2c(n3cnnc13)-c1ccccc1CC21CCCC1 | 106% (inactive) |

| SMILES | GFP response vs DMSO |
| --- | --- |
| Cc1ccc(-c2cc(C(F)F)nc(S(C)(=O)=O)n2)cc1 | 91.2% (inactive) |
| C/C(=C\C(=O)c1ccc(C)cc1)Nc1cccc(O)c1 | 103% (inactive) |
| CCCOCc1ccc(O)c2ncccc12 | 104% (inactive) |
| CNc1nc(N)c([N+](=O)[O-])c(Nc2ccccc2OC)n1 | 168% (active) |
| COc1ccc(-c2cc(C(F)(F)F)nc(S(C)(=O)=O)n2)cc1OC | 112% (inactive) and 109% (inactive) |
| CC(=O)CC(=O)Nc1ccc(C(N)=O)cc1 | 106% (inactive) |
| COc1ccc(OC)c(Nc2nc(NCCC(C)C)nc(N)c2[N+](=O)[O-])c1 | 103% (inactive) |
| Nc1cccc2c1C(=O)c1ccc(Cl)cc1C2=O | 107% (inactive) |
| Cc1ccc(NN2C(=O)C=C(c3ccccc3)C2=O)cc1 | 151% (active) |
| COc1ccc(NC(=O)ON=C2c3ccccc3-c3ccccc32)cc1 | 109% (inactive) |
| O=C(Nc1cccc2ccccc12)ON=C1CCCCC1 | 106% (inactive) |
| Nc1c(C(=O)O)ccc2c1C(=O)c1ccccc1C2=O | 101% (inactive) |
| COc1cccc(N/C=C/C(=O)c2ccc(C)cc2)c1 | 92.8% (inactive) |
| COc1ccccc1OCc1cc(C(=O)N2CCN(C)C(c3ccccc3)C2)no1 (centres undefined) | 103% (inactive) |
| OCCN1CCN(c2ncnc3ccc(Br)cc23)CC1 | 101% (inactive) |
| C=CCNc1ncnc2ccc(Br)cc12 | 101% (inactive) |
| CCc1c(C)nc2c(OC)cccc2c1Cl | 97.7% (inactive) |
| COc1cc(OC)cc(C(=O)Nc2ccc(-c3nc4ccccc4o3)cc2)c1 | 112% (inactive) |
| CCCCC(=O)NCCc1cc2c(OC)ccc(OC)c2[nH]c1=O | 96.1% (inactive) |
